Hits are enriched below; roughly 5.1% of the tested compounds scored in any of these assays.
ROMK primary: modulates human ROMK potassium channel activity; Tet-inducible ROMK, thallium flux fluorescence; actives lie on both sides; AID 1918; 130,000 compounds, 2% hits; P48048; B-score at 10 µM;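 active means signal ratio slope over the read window, or its plate-corrected B-score, at least 3 SD from the plate mean, either direction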;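 further: B-score of the F/F0 ratio slope over 7 to 12 s after thallium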
S1P4 antagonist: antagonists of human S1P4 receptor. O95977. S1P4-expressing cells, antagonist mode, reporter read-out. inhibition, % at 4.98 µM. 220,000 compounds, 0.26% hits. AID 1510; in the data active means inhibition above about 29%
Target sequence (O95977 whole entry, looked up): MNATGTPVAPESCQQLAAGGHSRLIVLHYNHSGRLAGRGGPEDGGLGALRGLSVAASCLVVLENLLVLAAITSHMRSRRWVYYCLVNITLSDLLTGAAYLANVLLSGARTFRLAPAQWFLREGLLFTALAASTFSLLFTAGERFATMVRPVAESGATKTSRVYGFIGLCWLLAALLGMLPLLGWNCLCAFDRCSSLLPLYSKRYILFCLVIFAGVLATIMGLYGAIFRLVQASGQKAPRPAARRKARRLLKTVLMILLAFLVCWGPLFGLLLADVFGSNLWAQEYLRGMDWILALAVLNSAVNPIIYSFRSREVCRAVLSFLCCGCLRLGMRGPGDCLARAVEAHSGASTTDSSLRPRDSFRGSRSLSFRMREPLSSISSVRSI
RAM network inh: blocks the yeast RAM network; S. cerevisiae dse1pr::URA3 reporter, 5-FOA growth OD615, 2 d; analog-sensitive cbk1-as2 kinase mutant strain; inhibition, % at 50 µM; 190,000 compounds, 1.8% hits; AID 868;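 active means inhibition above a set limit, 3 SD over mean compound inhibition, cut at about 8.4% in these data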;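 further: inhibition rescues growth on 5-FOA so higher OD means more RAM inhibition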
KCC2 mod: modulates chloride dependent transport by human KCC2 | Q9H2X9 | KCC2 cells, thallium flux FluoZin-2 fluorescence | 190,000 compounds, 2.2% hits | B-score of Tl+ flux slope (higher = more flux/activation; lower = inhibition) at 10 µM | AID 1456;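 active means thallium flux slope and its plate-corrected score both differing from the plate sample mean at a set confidence after two filtering rounds, in either direction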;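 further: slope of fluorescence scaled to starting intensity during 10 to 20 s after thallium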
S1P3 antagonist: antagonists of human S1P3 receptor | 170,000 compounds, 0.27% hits | inhibition, % at 4.98 µM | Q99500 | AID 485 | CHO S1P3 NFAT-BLA reporter, FRET fluorescence, antagonist mode;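 active means inhibition above the plate cutoff, the mean inhibition of test wells on that plate plus 3 SD, cut at about 28% in these data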;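 further: cells challenged with S1P at its EC80 of 0.8 µM; blue over green emission ratio from cleaved BLA substrate after 4 h stimulation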
Target sequence (Q99500 whole entry, looked up): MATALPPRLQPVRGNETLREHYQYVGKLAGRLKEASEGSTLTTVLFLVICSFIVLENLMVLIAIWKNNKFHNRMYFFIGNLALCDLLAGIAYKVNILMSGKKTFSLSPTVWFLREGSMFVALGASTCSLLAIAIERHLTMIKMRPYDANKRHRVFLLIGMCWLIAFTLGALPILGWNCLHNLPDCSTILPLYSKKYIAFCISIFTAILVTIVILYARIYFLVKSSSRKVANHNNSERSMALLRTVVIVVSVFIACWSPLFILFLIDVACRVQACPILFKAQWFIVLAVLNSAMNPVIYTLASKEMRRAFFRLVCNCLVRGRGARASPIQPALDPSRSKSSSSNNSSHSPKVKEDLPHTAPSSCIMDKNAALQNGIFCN
S1P4 agonist: activates the human S1P4 receptor | S1P4-expressing cell line, agonist reporter assay | AID 1509 | activation, % at 4.98 µM | 220,000 compounds, 0.35% hits; in the data active means activation above about 11%
KCC2 secondary: confirmation of human KCC2 transport modulators. shares compounds with KCC2 mod. HEK293-KCC2, thallium flux, FluoZin2 fluorescence; active compounds read high. normalised thallium flux (F/F0 slope) at 10 µM. 3,700 compounds, 15% hits;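 active means thallium flux slope above the same plate's solvent-only control mean plus 3 SD; inconclusive means the two replicate wells disagree; inactive means no significant difference from solvent-only control wells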
KCC2 bumet counter: bumetanide-insensitive thallium flux in KCC2 cells with ouabain, counter-screen | shares compounds with KCC2 mod | normalized thallium flux at 10 µM | 3,700 compounds, 49% hits | AID 1714 | HEK293-KCC2 + bumetanide/ouabain, thallium flux FluoZin2; active compounds read high;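 active means thallium entry rate above the same plate's blocked-transporter control wells by more than 3 SD; inconclusive means the two repeat wells disagree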;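 further: raw slope of fluorescence over initial fluorescence between 10 and 20 s after thallium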
KCC2 secondary2: confirmation of human KCC2 transport modulators | shares compounds with KCC2 mod | HEK293-KCC2, thallium flux FluoZin2 fluorescence; actives lie on both sides; F/F0 rise rate, 10–20 s post-thallium | normalized thallium flux at 10 µM | 3,700 compounds, 23% hits;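 active means thallium flux slope more than 3 SD above or below the plate's solvent-only control mean, mostly below; inconclusive means the two repeat wells disagreed; inactive means no significant shift from solvent-only controls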
HEK counter1: counter-screen for KCC2 modulators: effect in parental HEK293 cells; shares compounds with KCC2 mod; thallium flux FluoZin2, ouabain; baseline-ratio fluorescence slope, 10–20 s after thallium; thallium flux rate (normalised fluorescence) at 10 µM; 3,700 compounds, 46% hits; AID 1716;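 active means thallium flux rate significantly above the same plate's solvent-only control wells, beyond their mean plus 3 SD; inconclusive means the two replicate wells gave conflicting results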
KCC2 ouabain: modulates human KCC2 on retest with ouabain; shares compounds with KCC2 mod; HEK293-KCC2, thallium flux FluoZin2 fluorescence; bidirectional: low = inhibitor, high = activator; raw Tl+ flux slope (below DMSO = inhibition, above = activation) at 10 µM; 3,700 compounds, 48% hits; AID 1717;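 active means thallium flux slope beyond 3 SD from same-plate DMSO control mean in most replicates, usually higher, sometimes lower; inconclusive means repeat tests gave conflicting results; inactive means no significant difference from controls in most replicates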;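 further: slope of initial-normalized fluorescence between seconds 10 and 20 after thallium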
HEK293 Tl flux2: acts in parental HEK cells, second KCC2 counter-screen; shares compounds with KCC2 mod; HEK293 parental, thallium flux FluoZin-2 fluorescence slope; thallium flux slope at 10 µM; 3,700 compounds, 33% hits;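 active means thallium flux slope above the same plate's solvent-control mean plus 3 SD in both duplicate wells; inconclusive means duplicate wells that disagreed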;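 further: run without ouabain in cells lacking the KCC2 cotransporter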
Of the large screens only hits and unclear results are named; the others gave an inactive call (follow-up assays come after a bar, where shown).

CCc1nnc(NC(=O)CSc2nnc(COc3ccccc3C)o2)s1	none (no result: KCC2 mod) | KCC2 secondary inactive | KCC2 bumet counter inconclusive | KCC2 secondary2 0.025 | HEK counter1 inconclusive | KCC2 ouabain 0.016 | HEK293 Tl flux2 inactive
COc1cccc(-n2c(=O)n(Cc3ccccc3)c(=O)c3[nH]cnc32)c1	none (no result: RAM network inh)
Cc1cccc(NC(=S)NC(=O)c2ccc(Br)o2)c1C	KCC2 mod 71.4 | KCC2 secondary 0.05 | KCC2 bumet counter 0.1 | KCC2 secondary2 0.0536 | HEK counter1 0.14 | KCC2 ouabain 0.115 | HEK293 Tl flux2 0.0572
CC(C)(C)C(=O)/C=c1\[nH]c(=O)/c(=C\c2ccc(C#N)cc2)s1	KCC2 mod 30.2 (no result: ROMK primary) | KCC2 secondary 0.0186 | KCC2 bumet counter 0.05 | KCC2 secondary2 inactive | HEK counter1 inconclusive | KCC2 ouabain 0.0477 | HEK293 Tl flux2 inconclusive
CO/N=C\CC(=O)Nc1ccc(Oc2ccccc2)cc1	none
COc1cc(/C=C/c2noc(-c3ccccc3O)n2)ccc1OC(C)=O	KCC2 mod -5.5 (no result: RAM network inh) | KCC2 secondary inactive | KCC2 bumet counter inactive | KCC2 secondary2 inactive | HEK counter1 inactive | KCC2 ouabain inactive | HEK293 Tl flux2 inactive
O=C(Nc1ccc2c(c1)OCO2)Nc1ccc2c(c1)OCO2	none
C[C@H](NC(=O)c1ccco1)C(=O)NCCc1ccc(S(N)(=O)=O)cc1	none (no result: ROMK primary, RAM network inh)
COc1cccc(CC2(CO)CCCN(Cc3cc4ccccc4[nH]3)C2)c1 (stereo unspecified)	none
CCCCNC(=O)[C@H](CSCc1ccccc1)N1Cc2ccccc2C1=O	KCC2 mod -2.6 | KCC2 secondary inconclusive | KCC2 bumet counter inactive | KCC2 secondary2 inactive | HEK counter1 inactive | KCC2 ouabain 0.017 | HEK293 Tl flux2 inactive
COc1ccc(CNC(=S)N/N=C(/C)c2ccccc2)cc1	KCC2 mod 5.7 (no result: RAM network inh) | KCC2 secondary inactive | KCC2 bumet counter 0.023 | KCC2 secondary2 inactive | HEK counter1 0.014 | KCC2 ouabain inconclusive | HEK293 Tl flux2 0.016
O=c1c2ccccc2sn1-c1ccccc1	none (no result: S1P3 antagonist)
COc1ccc(-n2cc(CNCc3cnc4ccccn34)c(-c3cccc(F)c3)n2)cc1	none
Cc1n(N)c2ccccc2[n+]1CC(=O)c1ccccc1	none
COC(=O)c1cnc(N2CCCN(S(=O)(=O)c3ccc(C(F)(F)F)cc3)CC2)nc1C(F)(F)F	none (no result: ROMK primary, RAM network inh)
CCOC(=O)c1nnn(-c2nonc2N)c1-c1ccc(F)cc1	none
CCNCc1nc2cc(Cl)ccc2c(=O)[nH]1	none
O=C(NC(=S)Nc1c(Cl)ccc2nsnc12)c1ccco1	KCC2 mod 19 (no result: ROMK primary) | KCC2 secondary 0.021 | KCC2 bumet counter 0.067 | KCC2 secondary2 inactive | HEK counter1 0.025 | KCC2 ouabain 0.045 | HEK293 Tl flux2 0.015
Cc1cccc(C)c1Nc1nnc(SCC(=O)NC(=O)c2cccn2C)s1	KCC2 mod -4.7 | KCC2 secondary inactive | KCC2 bumet counter inactive | KCC2 secondary2 inactive | HEK counter1 0.0047 | KCC2 ouabain 0.014 | HEK293 Tl flux2 inactive
CC(/C=C/C=C/c1ccccc1)=N\NC(=O)c1cccnc1	none (no result: ROMK primary)
O=C(N/N=C/c1ccc(OCc2ccccc2)cc1)c1cc[n+](Cc2ccccc2)cc1	KCC2 mod -3.45 | KCC2 secondary inactive | KCC2 bumet counter inconclusive | KCC2 secondary2 0.0241 | HEK counter1 inactive | KCC2 ouabain inconclusive | HEK293 Tl flux2 inactive
O=C(O)c1cc(-c2ccco2)[nH]n1	none (no result: ROMK primary)
CCc1ccc(OCC(=O)NNC(=O)CSc2ncnc3sc(C)c(C)c23)cc1	KCC2 mod 4.5 (no result: S1P3 antagonist) | KCC2 secondary inconclusive | KCC2 bumet counter 0.015 | KCC2 secondary2 inactive | HEK counter1 0.01 | KCC2 ouabain inconclusive | HEK293 Tl flux2 inactive
O=C(Nc1ccc2oc(-c3ccccc3)nc2c1)c1ccncc1	KCC2 mod -4.5 (no result: ROMK primary) | KCC2 secondary inactive | KCC2 bumet counter inactive | KCC2 secondary2 0.022 | HEK counter1 inactive | KCC2 ouabain inconclusive | HEK293 Tl flux2 inactive
CCCCn1nnnc1SCC(=O)NCc1ccco1	KCC2 mod 4.5 (no result: S1P3 antagonist) | KCC2 secondary inactive | KCC2 bumet counter inactive | KCC2 secondary2 inactive | HEK counter1 inactive | KCC2 ouabain inactive | HEK293 Tl flux2 inconclusive
CNc1ccccc(-c2ccc3cc4c(cc3n2)OCO4)c1=O	none
COCCNC(=O)[C@@]1(Cc2ccccc2)C=C[C@@H](C)N1C(C)=O	none
O=c1c2ccccc2n2c(-c3cccc(Cl)c3)nnc2n1Cc1ccccc1	none (no result: ROMK primary)
Cn1c(=O)c([N+](=O)[O-])c(N2CCN(Cc3ccc4c(c3)OCO4)CC2)c2ccccc21	none (no result: ROMK primary, RAM network inh)
COc1ccc(CCNC(=O)C2CCCN(S(=O)(=O)c3cccc4nonc34)C2)cc1OC (stereo unspecified)	none (no result: KCC2 mod, S1P3 antagonist) | KCC2 secondary inactive | KCC2 bumet counter inactive | KCC2 secondary2 inactive | HEK counter1 inactive | KCC2 ouabain inactive | HEK293 Tl flux2 inactive
CCN(C(=O)COC(=O)c1ccc(S(=O)(=O)N2CCCc3ccccc32)cc1)C1CCS(=O)(=O)C1 (stereo unspecified)	none
COc1ccc2sc(NC(=O)c3ccco3)nc2c1	none (no result: ROMK primary)
CC(C)CN1C=C2C(=O)C(C)(OC(=O)CCc3ccccc3)C(=O)C=C2C=C1c1ccc(C#N)cc1 (stereo unspecified)	KCC2 mod 3.1 (no result: ROMK primary, S1P4 antagonist, RAM network inh, S1P3 antagonist, S1P4 agonist) | KCC2 secondary inactive | KCC2 bumet counter inactive | KCC2 secondary2 inactive | HEK counter1 inactive | KCC2 ouabain inactive | HEK293 Tl flux2 inconclusive
O=C(O)CCC(=O)Nc1cccc(-c2csc(-c3ccccc3)n2)c1	none
COc1ccc(OC)c(NC(=O)C(=O)NNC(=O)C23CC4CC(CC(C4)C2)C3)c1	KCC2 mod 135 (no result: ROMK primary, RAM network inh) | KCC2 secondary 0.0443 | KCC2 bumet counter 0.115 | KCC2 secondary2 0.0708 | HEK counter1 0.1 | KCC2 ouabain 0.0813 | HEK293 Tl flux2 0.045
COC(=O)c1ccc(C)c(NC(=O)c2c(-c3ccccc3)noc2C)c1	none (no result: KCC2 mod)

Screens as filed in PubChem BioAssay.
